Test results from PubChem BioAssay (NCATS).
Records with an inconclusive call do not appear. Calls of active or inactive are those of the source. Unless noted, calls come from the whole dose curve; as a rule, active = well fitted curve in the direction sought with a large enough effect; inconclusive = small, poorly fitted or top-dose-only effect, or another doubt; inactive = no such curve, though single readings can be large; an effect the other way counts as inactive or inconclusive.

Tests used:
[1] = target: ATP-dependent 6-phosphofructokinase (Trypanosoma brucei brucei) (UniProt O15648); assay: qHTS Assay to Find Inhibitors of T. brucei phosphofructokinase: hit validation (AID 492961);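 note: luminescence reports ADP formed as PFK phosphorylates fructose-6-phosphate with ATP; % is set by controls: 0 for no effect and ±100 for the full control effect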
Outline: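 Compounds titrated; %activity normalized to 0x and 1x enzyme controls, curve-fitted. Readout: ADP-Glo luminescence after 45 min room-temperature reaction of 1.25 nM PFK, 0.1 mM ATP, 0.5 mM F6P, pH 8.0.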

[2] = target: Ubiquitin carboxyl-terminal hydrolase 1 (Homo sapiens) (UniProt O94782); assay: Inhibitors of USP1/UAF1: Pilot qHTS (AID 504865); note: potency is the fitted concentration of half-maximal effect; nearly all actives have a fitted effect of over 35% in size
Outline: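 USP1/UAF1 complex (1nM) preincubated with compound 15 min at room temperature, then Ub-Rho substrate (150nM final) added. Fluorescence read kinetically at 480/540 nm, 6 reads every 60 seconds. Buffer: 50mM HEPES pH 7.8, 0.5mM EDTA, 0.1 mg/ml BSA, 1mM TCEP, 0.01% Tween-20.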

[3] = S16 Schwann cell viability assay (CellTiter-Glo assay) (AID 624031);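 note: native untransfected S16 rat Schwann cells; cellular ATP luminescence as a viability measure; plate controls were DMSO-treated cells for no effect and cell-free wells for full effect; nearly all actives have a fitted effect of over 70% in size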
Outline: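 Concentration-effect curves come from CellTiter-Glo luminescence of S16 rat Schwann cells after 24 h compound exposure. Each reading was normalized to DMSO wells (0%) and wells without cells, and curves were ranked by r2 and response magnitude.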

[4] = S16 Schwann cell PMP22 intronic element firefly luciferase assay (AID 624032); note: potency is the fitted concentration of half-maximal effect; nearly all actives have a fitted effect of over 30% in size
Outline: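 Rat S16 Schwann cells stably carrying firefly luciferase driven by a PMP22 intronic element, in 10% FBS, treated 24 h at 37 C. ONE-Glo luminescence normalized to PTC124 control and DMSO (0%); curves classed by r2, magnitude and activity.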

[5] = S16 Schwann cell PMP22 intronic element beta-lactamase assay (AID 624044; calls by dose curve;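 note: 0% = DMSO and -100% = potassium clavulanate positive control; nearly all actives have a fitted effect of over 15% in size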)
Outline: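 Rat S16 Schwann cells with beta-Lac driven by a PMP22 intronic element, compound-treated 24 h at 37 °C. LiveBLAzer FRET B/G read: 460 nm normalized to potassium clavulanate vs DMSO; 535 nm FRET as viability; concentration-effect curves classified.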

[6] = qHTS to identify inhibitors of the type 1 interferon - major histocompatibility complex class I in skeletal muscle: primary screen against the NCATS Mechanism Interrogation Plate v5.0 (MIPE) Libary (AID 1347411); note: potency is the fitted concentration of half-maximal effect; nearly all actives have a fitted effect of over 65% in size
Outline: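 Immortalized human myoblasts (C25cl48) with HiBit knocked into endogenous HLA-B*08:01 were stimulated with 4 ng/ml IFN-beta and given compounds in 11-point 1:3 titration from 46 uM. After 24 h at 37 C, lytic HiBiT luminescence was read.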

[7] = Primary qHTS for inhibitors of nuclear receptor binding SET domain protein 2 (NSD2) in an RCH-ACV wild type WT cells (2C) (AID 1645877); note: potency is the fitted concentration of half-maximal effect; nearly all actives have a fitted effect of over 70% in size
[8] = target: Glutathione peroxidase 1 (Homo sapiens) (UniProt P07203); assay: Primary qHTS Assay for Inhibitors of Recombinant Selenoprotein Glutathione Peroxidase 1 (GPX1) (AID 1845191); note: nearly all actives have a fitted effect of over 65% in size
Outline: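 GR-coupled assay: compounds preincubated 30 min at room temperature with GPX1, then reaction started with CHP; final 10 nM GPX1, 1 mM GSH, 0.5 mM CHP, 0.5 mM NADPH, 100 nM GR, 0.01% BSA, pH 7.5 Tris buffer. NADPH fluorescence (340/450 nm) read at 0 and 15 min.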

[9] = qHTS drug screen for cell cycle checkpoint inhibitors in PARPi-resistant BRCA-mutant ovarian cancer cell lines. (AID 1963452; calls by dose curve); conditions: PEO1/OlaR viability, CellTiter-Glo luminescence, 96 h, stronger effect = lower value
Outline: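 PEO1, PEO4 and PEO1/OlaR ovarian cancer cells, 600 per well, exposed 96 h at 37C to a dilution series. Viability read by CellTiter-Glo luminescence, normalized to DMSO and empty wells; activity summarized as Z-AUC.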

[10] = qHTS profiling for inhibitors of Plasmodium falciparum proliferation (AID 504749); note: potency is the fitted concentration of half-maximal effect; nearly all actives have a fitted effect of over 60% in size; conditions: P. falciparum in erythrocytes, SYBR Green DNA, 72 h
Outline: (§1)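 P. falciparum-infected erythrocytes (0.3% parasitemia, 2.5% hematocrit) incubated with compound 72 h at 37 C, 5% CO2. Parasite DNA detected by SYBR Green after lysis, overnight at room temperature; normalised to 0.29 uM artemisinin and DMSO.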

[11] = tested on: 3D7; assay: as above; conditions: P. falciparum in erythrocytes, SYBR Green DNA, 72 h; series mostly up to 28.7 µM
Outline: as §1

[12] = tested on: 7G8; assay: as above; conditions: P. falciparum in erythrocytes, SYBR Green DNA, 72 h; series mostly up to 28.7 µM
Outline: as §1

[13] = tested on: AA1029; assay: as above; conditions: P. falciparum in erythrocytes, SYBR Green DNA, 72 h; series mostly up to 28.7 µM
Outline: as §1

[14] = tested on: AS120; assay: as above; conditions: P. falciparum in erythrocytes, SYBR Green DNA, 72 h; series mostly up to 28.7 µM
Outline: as §1

[15] = tested on: ATS189; assay: as above; conditions: P. falciparum in erythrocytes, SYBR Green DNA, 72 h; series mostly up to 28.7 µM
Outline: as §1

[16] = tested on: ATS95; assay: as above; conditions: P. falciparum in erythrocytes, SYBR Green DNA, 72 h; series mostly up to 28.7 µM
Outline: as §1

[17] = tested on: C2A; assay: as above; conditions: P. falciparum in erythrocytes, SYBR Green DNA, 72 h; series mostly up to 28.7 µM
Outline: as §1

[18] = tested on: CP185; assay: as above; conditions: P. falciparum in erythrocytes, SYBR Green DNA, 72 h; series mostly up to 28.7 µM
Outline: as §1

[19] = tested on: CP191; assay: as above; conditions: P. falciparum in erythrocytes, SYBR Green DNA, 72 h; series mostly up to 28.7 µM
Outline: as §1

[20] = tested on: CP192; assay: as above; conditions: P. falciparum in erythrocytes, SYBR Green DNA, 72 h; series mostly up to 28.7 µM
Outline: as §1

[21] = tested on: CP194; assay: as above; conditions: P. falciparum in erythrocytes, SYBR Green DNA, 72 h; series mostly up to 28.7 µM
Outline: as §1

[22] = tested on: CP201; assay: as above; conditions: P. falciparum in erythrocytes, SYBR Green DNA, 72 h; series mostly up to 28.7 µM
Outline: as §1

[23] = tested on: CP203; assay: as above; conditions: P. falciparum in erythrocytes, SYBR Green DNA, 72 h; series mostly up to 28.7 µM
Outline: as §1

[24] = tested on: CP211; assay: as above; conditions: P. falciparum in erythrocytes, SYBR Green DNA, 72 h; series mostly up to 28.7 µM
Outline: as §1

[25] = tested on: CP215; assay: as above; conditions: P. falciparum in erythrocytes, SYBR Green DNA, 72 h; series mostly up to 28.7 µM
Outline: as §1

[26] = tested on: CP217; assay: as above; conditions: P. falciparum in erythrocytes, SYBR Green DNA, 72 h; series mostly up to 28.7 µM
Outline: as §1

[27] = tested on: CP237; assay: as above; conditions: P. falciparum in erythrocytes, SYBR Green DNA, 72 h; series mostly up to 28.7 µM
Outline: as §1

[28] = tested on: CP238; assay: as above; conditions: P. falciparum in erythrocytes, SYBR Green DNA, 72 h; series mostly up to 28.7 µM
Outline: as §1

[29] = tested on: CP247; assay: as above; conditions: P. falciparum in erythrocytes, SYBR Green DNA, 72 h; series mostly up to 28.7 µM
Outline: as §1

[30] = tested on: CP250; assay: as above; conditions: P. falciparum in erythrocytes, SYBR Green DNA, 72 h; series mostly up to 28.7 µM
Outline: as §1

Sequence of Glutathione peroxidase 1 (Homo sapiens) (P07203 whole entry, looked up): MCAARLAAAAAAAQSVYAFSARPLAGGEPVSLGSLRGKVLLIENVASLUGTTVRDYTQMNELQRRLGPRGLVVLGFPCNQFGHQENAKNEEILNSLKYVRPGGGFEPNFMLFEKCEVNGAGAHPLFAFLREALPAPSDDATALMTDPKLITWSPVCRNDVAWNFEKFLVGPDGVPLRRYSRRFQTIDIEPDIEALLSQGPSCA
Sequence of ATP-dependent 6-phosphofructokinase (Trypanosoma brucei brucei) (O15648 whole entry, looked up): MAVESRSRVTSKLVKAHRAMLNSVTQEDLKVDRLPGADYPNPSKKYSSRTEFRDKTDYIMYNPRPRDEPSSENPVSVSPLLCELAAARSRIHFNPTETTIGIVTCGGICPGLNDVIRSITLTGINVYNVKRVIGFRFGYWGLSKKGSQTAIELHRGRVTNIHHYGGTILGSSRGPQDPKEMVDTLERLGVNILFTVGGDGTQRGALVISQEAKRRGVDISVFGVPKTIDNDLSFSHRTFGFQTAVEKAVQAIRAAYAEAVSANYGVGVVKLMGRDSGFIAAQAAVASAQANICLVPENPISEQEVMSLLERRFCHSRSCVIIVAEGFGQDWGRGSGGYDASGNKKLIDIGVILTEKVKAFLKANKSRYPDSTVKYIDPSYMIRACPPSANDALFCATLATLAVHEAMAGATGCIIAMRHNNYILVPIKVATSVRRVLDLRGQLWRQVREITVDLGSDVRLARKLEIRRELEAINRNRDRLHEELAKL
Sequence of Ubiquitin carboxyl-terminal hydrolase 1 (Homo sapiens) (O94782 whole entry, looked up): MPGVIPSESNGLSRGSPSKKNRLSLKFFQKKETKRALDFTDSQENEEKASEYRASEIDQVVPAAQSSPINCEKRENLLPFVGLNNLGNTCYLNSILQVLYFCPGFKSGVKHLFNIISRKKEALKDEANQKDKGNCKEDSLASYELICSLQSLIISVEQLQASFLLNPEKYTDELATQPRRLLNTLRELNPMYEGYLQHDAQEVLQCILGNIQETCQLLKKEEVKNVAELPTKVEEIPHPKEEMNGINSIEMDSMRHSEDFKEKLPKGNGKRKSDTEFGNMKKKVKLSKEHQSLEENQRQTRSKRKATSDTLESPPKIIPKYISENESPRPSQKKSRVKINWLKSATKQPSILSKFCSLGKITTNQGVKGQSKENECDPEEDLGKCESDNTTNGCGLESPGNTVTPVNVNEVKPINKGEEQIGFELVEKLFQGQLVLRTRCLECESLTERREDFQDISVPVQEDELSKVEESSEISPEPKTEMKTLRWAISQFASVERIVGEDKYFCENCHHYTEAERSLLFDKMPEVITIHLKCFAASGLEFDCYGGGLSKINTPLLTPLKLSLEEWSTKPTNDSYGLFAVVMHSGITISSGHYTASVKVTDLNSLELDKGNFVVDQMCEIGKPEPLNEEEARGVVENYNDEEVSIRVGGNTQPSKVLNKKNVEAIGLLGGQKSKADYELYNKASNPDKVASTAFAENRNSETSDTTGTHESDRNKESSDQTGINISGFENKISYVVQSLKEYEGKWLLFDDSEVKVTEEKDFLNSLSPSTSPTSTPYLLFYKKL

CO[C@H]1/C=C/O[C@@]2(C)Oc3c(C)c(O)c4c(O)c(c(/C=N\N5CCN(C6CCCC6)CC5)c(O)c4c3C2=O)NC(=O)/C(C)=C\C=C\[C@H](C)[C@H](O)[C@@H](C)[C@@H](O)[C@@H](C)[C@H](OC(C)=O)[C@@H]1C
active: Potency [2] 56.2 µM | Potency [4] 10.2 µM | Potency [6] 18.6 µM | Potency [7] 20.9 µM | Potency ([10]; parasite line A) 1.58 µM | Potency ([10]; parasite line B) 0.631 µM | Potency [11] 1.26 µM | Potency [12] 0.141 µM | Potency [13] 1.26 µM | Potency [14] 0.126 µM | Potency [15] 1.41 µM | Potency [16] 1.26 µM | Potency [17] 2.51 µM | Potency [18] 1.58 µM | Potency [19] 1 µM | Potency [20] 4.78 µM | Potency [21] 4.26 µM | Potency [22] 5.36 µM | Potency [23] 3.79 µM | Potency [24] 4.26 µM | Potency [25] 4.26 µM | Potency [26] 1.41 µM | Potency [27] 0.224 µM | Potency [28] 2.24 µM | Potency [29] 1.41 µM | Potency [30] 3.16 µM
inactive: outcome [1] | outcome [3] | outcome [5] | Potency [8] | Z-AUC [9] -0.749
-0.895: Z-AUC ([9]; measured here: PEO1 parental Z-AUC)
-0.603: Z-AUC ([9]; measured here: PEO4 Z-AUC)
